Assay results from ChEMBL document CHEMBL4888484, “Replenishing the malaria drug discovery pipeline: Screening and hit evaluation of the MMV Hit Generation Library 1 (HGL1) against asexual blood stage Plasmodium falciparum ,using a nano luciferase reporter read-out” (2022).
“And” between values parts separate entries of the source, which are not always exact repeats. Identical values can stand only once. Screen size: about 150,000 compounds; about 540 (0.36%) showed an effect of 50% or more. The full list was thinned out, with strong results kept by preference.

System: Plasmodium falciparum
Assay: Primary screen in NF54 nanoGlo assay, in single point, at 2uM, 72h; a lower Z score goes with more inhibition
Type: functional, Erythrocyte
Details: timepoint 72 hour

## CC1CN(C(CNCc2cnn(C)c2)c2cccs2)CCO1 (centres undefined)
  % Inhibition: -9%
  Z score: 0.92

## CN(C)c1ccccc1NC(=O)Cn1ccc(=O)[nH]c1=O
  % Inhibition: -5%
  Z score: 0.92

## CN1CCC(N(C)CC(NCC2CCC=CO2)c2ccccc2)CC1 (centres undefined)
  % Inhibition: -4%
  Z score: 0.49

## O=C1CCC(C(=O)N2CCC[C@H]2c2ccncc2)=NN1c1ccccc1
  % Inhibition: 67%
  Z score: 1.73

## CC(C)c1ccc(-c2nc(CN3CCCCC3)cc(CN3CCCCC3)c2O)cc1
  % Inhibition: 96%
  Z score: -15.06

## CN(Cc1cccc(N(C)C)c1)Cc1csc(-c2ccoc2)n1
  % Inhibition: -5%
  Z score: 0.54

## Cc1ccncc1C(=O)N1CCCN(Cc2ccncc2)[C@H](c2ccccc2)CC(=O)NCC1
  % Inhibition: -4%
  Z score: 0.48

## O=C(COc1ccc(Cl)cc1)N1CC[C@H](Oc2ccc3ccccc3n2)C1
  % Inhibition: -18%
  Z score: 3.35

## COc1ccc(-c2nc3c(cnn3C3CCN(C)CC3)[nH]2)cn1
  % Inhibition: -7%
  Z score: 0.9

## CCCc1cc(C(=O)N2C[C@@H]3CC[C@H]2CN(C(C)=O)C3)n(C)n1
  % Inhibition: 3%
  Z score: -0.61

## Cc1ccc(S(=O)(=O)c2cn(Cc3ccccc3)c3cc(N4CCCCC4)c(F)cc3c2=O)cc1
  % Inhibition: -24%
  Z score: 2.28

## c1ccc(C2(c3ccccc3)O[C@@H](c3cccnc3)Nc3ccccc32)cc1
  % Inhibition: -4%
  Z score: 0.54

## COc1ccc(N2CCN(C(=O)c3ccn4c(-c5ccccc5)nnc4c3)CC2)cc1
  % Inhibition: -3%
  Z score: 0.29

## O=C(CN1C(=O)N[C@]2(CCc3cc(Cl)ccc32)C1=O)c1ccc2c(c1)OCO2
  % Inhibition: 0%
  Z score: -0.01

## COc1cc([C@H](CC(=O)NC2CCN(Cc3ccccc3)CC2)N2Cc3ccccc3C2=O)cc(OC)c1OC
  % Inhibition: 68%
  Z score: -9.85

## Cc1ccccc1-n1c(=O)c2sccc2n(CC(=O)Nc2ccc(N(C)C)cc2)c1=O
  % Inhibition: 2%
  Z score: -0.2

## C[C@@H](C1CC1)N(C1CC1)S(=O)(=O)c1ccc(F)cc1F
  % Inhibition: 84%
  Z score: -10.78

## CCn1cc(NC(=O)c2cc(C3CC3)nc3onc(-c4cnn(CC)c4C)c23)c(C)n1
  % Inhibition: 8%
  Z score: -1.2

## CC[C@H]1CN(Cc2cccn2-c2nccs2)CCN1C
  % Inhibition: -2%
  Z score: 0.41

## COc1ccc([N+]2=C3CCCCN3C[C@]2(O)c2ccc(Cl)cc2)cc1
2 µM
  % Inhibition: 3% and -11%

## Oc1nc(-c2cccc(C(F)(F)F)c2)sc1-c1ccccc1
  % Inhibition: 59%
  Z score: 0.06

## CCN(CC)Cc1cn2ccccc2c1C#N
  % Inhibition: -12%
  Z score: 1.72

## COc1cccc(NC(=O)C23CCCN2CCC3)c1
  % Inhibition: -8%
  Z score: 1.16

## COc1ccnc(-c2cc(O)cc(CC[C@H]3CCCCN3)c2)n1
  % Inhibition: -4%
  Z score: 0.49

## COc1ccc(-[n+]2c(-c3ccc(-c4ccccc4)cc3)cn3c2COCC3)cc1
  % Inhibition: 58%
  Z score: -11.93

## CCc1cc(N2CCCO2)nc(-c2ccncc2)n1
  % Inhibition: 1%
  Z score: -0.06

## O=C(N[C@@H]1c2ccccc2OC[C@@H]1CO)[C@H](O)c1ccccc1
  % Inhibition: -2%
  Z score: 0.41

## C[C@@H](C(=O)OCc1cccc2cccnc12)N1CCOCC1
  % Inhibition: -4%
  Z score: 0.63

## C=C1C(C)(C)[C@@H]2CC[C@@]1(C(=O)N1CCn3c(C(N)=O)cnc3C1)C2
  % Inhibition: -14%
  Z score: 2.1

## O=C(Nc1[nH]c(=O)ncc1F)c1coc(-c2ccccc2)n1
  % Inhibition: 80%
  Z score: -14.59

## Oc1ccc2ncccc2c1[C@@H](Nc1ccccn1)c1cccc(Cl)c1
  % Inhibition: 34%
  Z score: -3.9

## Cc1cccc(C(=O)ON2C(=O)CCC2=O)c1
  % Inhibition: 39%
  Z score: 1.28

## O=C1N[C@@H](c2cccc(OCc3ccccc3)c2)Nc2c1sc(=S)n2-c1ccccc1
  % Inhibition: -12%
  Z score: 1.31

## OCC1(CN2CCCC2)CCN(Cc2ccc(Cl)cc2)CC1
  % Inhibition: 2%
  Z score: -0.36

## Cc1n[nH]c(=O)c2c1cnn2-c1ccc(F)cc1
  % Inhibition: 20%
  Z score: -2.53

## Cc1cc(NC(=O)c2ccccn2)n(-c2nc3ccccc3o2)n1
  % Inhibition: 89%
  Z score: -10.15

## COc1ccc(-c2nccn3cc(C(=O)N4CCCC4)nc23)cc1
  % Inhibition: 26%
  Z score: -2.95

## NC(=O)Cc1ccc(Cl)cc1Cl
  % Inhibition: -10%
  Z score: 1.37

## O=C(c1cnnn1-c1cccc(F)c1)N1CCCC12CCC2
  % Inhibition: -1%
  Z score: 0.15

## COc1ccc(-c2nnc(-c3nc(NCc4ccc5c(c4)OCO5)c4ccccc4n3)o2)cc1
  % Inhibition: -7%
  Z score: 1.27

## O=C(NCc1ccc(F)cc1)C1[C@@H]2C=C[C@@]3(CN(Cc4ccccc4Cl)C(=O)[C@H]13)O2 (some centres undefined)
  % Inhibition: -9%
  Z score: 1.29

## CC(C)(C(=O)N[C@H]1CCN(Cc2cccnc2)C[C@@H]1O)N1CCOCC1
  % Inhibition: -3%
  Z score: 0.41

## COCCNC(=O)c1coc(CN2C(=O)COc3ccc(C(=O)COc4ccccc4)cc32)n1
  % Inhibition: -6%
  Z score: 0.84

## CC(C)(C)OC(=O)N1CC(CNC2(c3ncon3)CCC2)C1
  % Inhibition: 9%
  Z score: -1.69

## Oc1nc(-c2cccnc2)sc1-c1ccccc1
  % Inhibition: -2%
  Z score: 0.32

## CCOCCCNCc1ccc(F)cc1
  % Inhibition: -10%
  Z score: 1.59

## O=C(Cn1ccc([C@H]2CCCNC2)n1)NCc1c(F)cccc1Cl
  % Inhibition: 0%
  Z score: -0.03

## Cc1nc(C)c(CC(=O)N2CCN(c3ccccc3)CC2)c(=O)[nH]1
  % Inhibition: -33%
  Z score: 3.87

## Cn1c(-c2ccc(Br)cc2)cn2cc(-c3ccc(Cl)cc3)nc12
  % Inhibition: 44%
  Z score: 0.7

## C[C@@H](C(=O)Nc1c(F)cccc1F)N1CCC(NS(=O)(=O)c2cccs2)CC1
  % Inhibition: -7%
  Z score: 0.81

## C[C@H]1COCCN1C(=O)CCc1ccco1
  % Inhibition: -2%
  Z score: 0.25

## COc1ccc(Nc2nc(N3CCCC3)nc3c2cnn3C)cc1Cl
  % Inhibition: 27%
  Z score: -3.01

## Cc1cccc(NC(=O)C2C(=O)N[C@]34CCCCC3C2c2ccccc2O4)c1 (some centres undefined)
  % Inhibition: 2%
  Z score: -0.27

## O=C(c1cnc2ccsc2c1)N1CC2(CCCCC2)C1
  % Inhibition: -15%
  Z score: 2.61

## COc1ccc(-c2cn3c(C(=O)N4CCNC(=O)C4)csc3n2)cc1F
  % Inhibition: -19%
  Z score: 2.43

## Oc1cccc(CN2CCC3(CC2)C[C@H](c2ccccc2)CN(C2CC2)C3)c1
  % Inhibition: 76%
  Z score: -2.68

## Cc1ccc(CN2CCN(C[C@@H](O)Cn3c4ccccc4n4c(=O)cc(C)c(C#N)c34)CC2)c(C)c1
  % Inhibition: 86%
  Z score: -13.14

## Cc1nccc(NC(=O)N2C3CCC2CC(CCF)C3)n1 (centres undefined)
  % Inhibition: -5%
  Z score: 0.79

## O=C(c1cc(-c2ccco2)n[nH]1)N1CCC(Oc2ccccn2)CC1
  % Inhibition: -4%
  Z score: 0.71

## Cc1cc(N2CCC(C)CC2)nc2ccc(NC(=O)c3cccnc3)cc12
  % Inhibition: 18%
  Z score: -2.1

## CC(=O)NC[C@H]1CN(c2ccnc(C(C)(C)C)n2)CCO1
  % Inhibition: -12%
  Z score: 1.4

## COc1nccc2c(NCc3cn(C(C)(C)C)nn3)cccc12
  % Inhibition: 5%
  Z score: -1

## CCOC(=O)c1cnc(N2CCN(Cc3cccnc3)CC2)s1
  % Inhibition: -2%
  Z score: 0.17

## COc1cc2c(N3CCC([C@H](O)C(=O)NC4CC4)CC3)ccnc2cc1F
  % Inhibition: -6%
  Z score: 0.61

## COc1ccc(CNc2nc(-c3nnc(-c4ccccc4)o3)nc3ccccc23)cc1
  % Inhibition: 55%
  Z score: -10.02

## Fc1cc(Br)cnc1CN1CCC[C@H]1c1ncn[nH]1
  % Inhibition: 19%
  Z score: -2.4

## FC(F)(F)c1ccc(-c2nc(Cn3ccnn3)co2)cc1
  % Inhibition: 89%
  Z score: -0.03

## Cc1nnc(CN2CCC[C@H](c3nc(C(C)C)cs3)C2)s1
  % Inhibition: -8%
  Z score: 1.01

## C[C@@H](C(=O)NC(C)(C)c1noc(C(N)=O)n1)c1ccccc1
  % Inhibition: 2%
  Z score: -0.23

## NS(=O)(=O)c1cnc(N[C@H]2CCc3ccc(F)cc32)s1
  % Inhibition: -3%
  Z score: 0.33

## COc1ccc(NC(=O)c2ccc3nn(CC(=O)Nc4ccc(F)cc4)c(=O)n3c2)cc1
  % Inhibition: -26%
  Z score: 2.29

## COCCN(Cc1cc2ccc(Cl)cc2nc1N1CCC[C@H](CO)C1)C(=O)c1sccc1C
  % Inhibition: 2%
  Z score: -0.41

## CC1CN(C(=O)c2cc(F)cc3c(=O)c4cc(F)ccc4[nH]c23)CC(C)O1 (centres undefined)
  % Inhibition: -10%
  Z score: 1.65

## COc1ccc([C@@H](CC(=O)N2CCCC2)c2cn(Cc3ccccc3)c3ccccc23)cc1
  % Inhibition: -8%
  Z score: 0.98

## CNC(=O)c1ccc(NC2CC3CC3C2)nn1 (centres undefined)
  % Inhibition: 6%
  Z score: -0.99

## COC[C@H](NCCc1cc(F)cc2c1OCOC2)C1CC1
  % Inhibition: 63%
  Z score: -8.98

## O=C1N[C@H]2C[C@@H](C(=O)NC[C@H]3O[C@H](CCOc4cc(-c5ccccc5)ccc41)CC[C@@H]3O)N(Cc1ccc3c(c1)OCO3)C2
  % Inhibition: 51%
  Z score: -1.36

## CCc1ccc(C2=C(C)C(N3CCC(C(=O)NC)CC3)=NS2(=O)=O)cc1
  % Inhibition: -2%
  Z score: 0.29

## CC(C)CCn1ccc(NC2CCN(C)CC2)n1
  % Inhibition: -15%
  Z score: 1.91

## COc1ncnc(OC)c1CNc1cnn(C)c1
  % Inhibition: 35%
  Z score: -0.52

## COc1ccc(F)cc1S(=O)(=O)N1CC2(C[C@H](CC(=O)NCC3CC3)CO2)C1
  % Inhibition: -2%
  Z score: 0.34

## CCc1cccc2c(C3=CCN(c4ccc5nnc(C(F)(F)F)n5n4)CC3)c[nH]c12
  % Inhibition: 11%
  Z score: -2.04

## CN(C(=O)Cn1c(=O)n(C)c(=O)c2ccccc21)C1CCCCC1
  % Inhibition: -1%
  Z score: 0.19

## Oc1cc(CC[C@H]2CCCCN2)cc(-c2cnc3ccccc3n2)c1
  % Inhibition: 59%
  Z score: -7.37

## CC(C)c1cccc(Nc2nc3ccncc3n(C(C)C)c2=O)c1
  % Inhibition: 91%
  Z score: -8.7
